A selection: hits, their analogues and other compounds. The true share with any hit is near 2.4%.
PTHR1 ag = agonists of human PTHR1 parathyroid hormone receptor. HEK293 GP2 PTHR1 cells, GloSensor cAMP luminescence, 1 h. hit rate 0.075% among 410,000. Q03431. Potency, µM (doses to about 115 µM), inactives show at the top dose activation, usual class: activators; further: potency means the concentration at half of the fitted maximal effect; nearly all actives have a fitted effect of over 55% in size
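HEK-293-derived GP2 cells expressing PTHR1 and a GloSensor cAMP reporter, 3,000/well, plated overnight, given luciferin plus IBMX (each 0.5 mM as added) for 1 h at 37 °C, then compound for 1 h at 37 °C. Luminescence was read after 15 min at room temperature.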
GLP1R cytotox = cytotoxicity counter-screen for GLP-1 receptor inverse agonists | HEK293 cAMP-luciferase reporter cells, luminescence, 24 h | Potency, µM (series often up to 38.3 µM), without a hit: at the highest dose activity change, negative = inhibition, hits mostly inhibitors | hit rate 0.13% among 410,000 | AID 624418;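 further: loss of luciferase light is scored as toxicity; potency means the concentration at half of the fitted maximal effect; on the % scale 0 is the no-effect control and ±100 the full control effect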
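Cells in DMEM/10% Nu serum/1% pen-strep, 1536-well format. Pre-incubated 12 h, dosed with 23 nL compound, incubated a further 24 h. Luciferase detection, 12 min at room temp, luminescence.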
GLP1R inv ag = acts as inverse agonist at human GLP-1 receptor. hit rate 1.6% among 410,000. P43220. Potency, µM (doses to about 38.3 µM), without a hit: at the highest dose activity change, negative = inhibition, actives largely listed as inhibitors. HEK293 GLP-1R CRE-luciferase, luminescence, 24 h; GLP-1R form is constitutively active; further: potency means the concentration at half of the fitted maximal effect; on the % scale 0 is the no-effect control and ±100 the full control effect; nearly all actives have a fitted effect of over 55% in size
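Stable HEK293 clone (constitutively active GLP-1R + cAMP-response luciferase); 200 cells/uL plated, 12 h pre-culture, compound 24 hr, 37 deg C/5% CO2; detection reagent 12 min RT; luminescence.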
TRHR enhancer = TRH receptor (human) allosteric enhancement; P34981; TRHR cells, fluo-8 calcium fluorescence, EC20 TRH enhancement; enhancement, % at 2 µM; hit rate 0.66% among 360,000; in the data active means enhancement above about 30%; further: 0% is about no effect
Target sequence (P34981 whole entry, looked up): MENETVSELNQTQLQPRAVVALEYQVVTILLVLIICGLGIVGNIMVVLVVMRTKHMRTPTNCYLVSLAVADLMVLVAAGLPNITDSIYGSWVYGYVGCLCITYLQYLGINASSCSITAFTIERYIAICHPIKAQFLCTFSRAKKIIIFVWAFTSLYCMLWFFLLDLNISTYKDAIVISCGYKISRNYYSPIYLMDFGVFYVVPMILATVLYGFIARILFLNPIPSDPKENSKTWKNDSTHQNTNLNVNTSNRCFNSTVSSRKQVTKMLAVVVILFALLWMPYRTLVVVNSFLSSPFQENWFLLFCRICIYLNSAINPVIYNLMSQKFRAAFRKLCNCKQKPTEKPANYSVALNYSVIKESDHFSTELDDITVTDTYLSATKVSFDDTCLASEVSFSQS
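Enhancer read-out: after compound pinning and an initial kinetic agonist-mode read, an EC20 of TRH (10 nM final) was injected and fluo-8 calcium signal (Ex 480/Em 530) followed at 1 s/cycle for 100 cycles in TRHR-expressing cells.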
GLP-1R agonist = GLP-1 receptor (human) agonism | HEK293 GLP-1R CRE-luciferase, luminescence, 4-6 h; cells express a hypersensitive GLP-1R form | Potency, µM (top dose mostly 45.6 µM), without a hit: at the top dose activation, hits mostly activators | hit rate 0.007% among 380,000; further: potency means the concentration at half of the fitted maximal effect; % of control where 0% means no effect
TRHR agonist = TRH receptor (human) agonism; P34981; TRHR cells, calcium flux fluo-8, FDSS agonist mode; hit rate 0.18% among 360,000; AID 493084; activation, % at 2 µM; in the data active means activation above about 30%; further: 0% is about no effect
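TRHR-expressing cells loaded with fluo-8 calcium dye; 23 nL library compound pin-transferred, kinetic FDSS fluorescence (Ex 480/Em 530) recorded about 180 s for agonist-induced calcium release, before a 10 nM TRH EC20 addition for potentiator mode.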
Numbers without * were called inactive; [ ] = dose if it differs, or a comment. Unless noted, the call rests on the fitted dose curve; in most records, active means well fitted curve in the direction sought with a large enough effect; inconclusive means small, poorly fitted or top-dose-only effect, or another doubt; inactive means no such curve, though single readings can be large; an effect the other way counts as inactive or inconclusive.

Results for CCC(=O)N1Cc2cc(C(=O)NCC(F)(F)F)nc(-c3cccc(-c4cncnc4)c3)c2[C@@H]1CCO ?
PTHR1 ag: -10%; GLP1R cytotox: 0%; GLP1R inv ag: -11%; GLP-1R agonist: -2%

How did O=C(Nc1ccc(-c2cscn2)cc1)C1CCCN(Cc2ccccc2)C1 (configuration not stated) do in these assays?
PTHR1 ag: inconclusive; GLP1R cytotox: inconclusive; GLP1R inv ag: inconclusive; TRHR enhancer: -1; GLP-1R agonist: 2%; TRHR agonist: 0

Results for CCCCN(C)C(=S)Nc1ccc2nc(N3CCN(CC)CC3)cc(C)c2c1 ?
PTHR1 ag: -13%; GLP1R cytotox: -1%; GLP1R inv ag: inconclusive; TRHR enhancer: -3; GLP-1R agonist: 2%; TRHR agonist: 1

How did CC(NCc1cccc(OCc2ccccc2)c1)C(O)c1ccccc1 (configuration not stated) do in these assays?
PTHR1 ag: -22%; GLP1R cytotox: inconclusive; GLP1R inv ag: 8.9µM*; TRHR enhancer: -3; GLP-1R agonist: 22%; TRHR agonist: 2

Results for C=CCc1cc(Cl)ccc1OCCNCCCOC ?
PTHR1 ag: -2%; GLP1R cytotox: inconclusive; GLP1R inv ag: 4.5µM*; TRHR enhancer: 2; GLP-1R agonist: -1%; TRHR agonist: 0

How did O=C1c2ccccc2C2=Nc3ccccc3SC(c3ccc(Cl)cc3)C12 (configuration not stated) do in these assays?
PTHR1 ag: -6%; GLP1R cytotox: inconclusive; GLP1R inv ag: 13µM*; TRHR enhancer: -5; GLP-1R agonist: 1%; TRHR agonist: -2

How did COc1ccc(CCNC(=O)c2cccs2)cc1 do in these assays?
PTHR1 ag: -11%; GLP1R cytotox: -5%; GLP1R inv ag: 9%; TRHR enhancer: 2; GLP-1R agonist: 2%; TRHR agonist: 0

How did Cc1cccc(N(C(=O)c2snc(C(N)=O)c2N)C(C(=O)NCC2CCCO2)c2ccc(N(C)C)cc2)c1C (configuration not stated) do in these assays?
PTHR1 ag: inactive; GLP1R cytotox: -5%; GLP1R inv ag: 24%; TRHR enhancer: 6; GLP-1R agonist: -4%; TRHR agonist: -3

Results for CCOc1ccccc1N(CC)C(=O)c1cc2c(=O)n(CC)c3ccccc3c2s1 ?
PTHR1 ag: -57%; GLP1R cytotox: inconclusive; GLP1R inv ag: 10µM*; TRHR enhancer: 50*; GLP-1R agonist: -1%; TRHR agonist: 0

What do the screens show for `COc1cc(CNC2CCCC2)cc(Cl)c1OCc1ccc(F)cc1`?
PTHR1 ag: 25%[57.5 µM]; GLP1R cytotox: inconclusive; GLP1R inv ag: 4.5µM*; TRHR enhancer: -6; GLP-1R agonist: -3%; TRHR agonist: 3

Results for CCN(CC)S(=O)(=O)c1ccc2oc(SCc3ccc(F)cc3)nc2c1 ?
PTHR1 ag: -22%[57.5 µM]; GLP1R cytotox: -1%; GLP1R inv ag: 11µM*; TRHR enhancer: -1; GLP-1R agonist: 7%; TRHR agonist: -2

What do the screens show for `CC(C)N(Cc1nc(-c2ccc(Cl)cc2)no1)C(=O)CCC1CCCC1`?
PTHR1 ag: -43%; GLP1R cytotox: 9%; GLP1R inv ag: 10µM*; TRHR enhancer: -1; GLP-1R agonist: -1%; TRHR agonist: 2

Results for O=C(CCN1C(=O)c2ccccc2C1=O)Nc1ccc(S(=O)(=O)N2CCOCC2)cc1 ?
PTHR1 ag: -4%[57.5 µM]; GLP1R cytotox: 5%; GLP1R inv ag: 0%; TRHR enhancer: 3; GLP-1R agonist: -1%; TRHR agonist: 0

What do the screens show for `O=C(COC(=O)c1ccc(O)cc1O)c1ccc2c(c1)OCO2`?
PTHR1 ag: -42%; GLP1R cytotox: 6%; GLP1R inv ag: 3%; TRHR enhancer: -10; GLP-1R agonist: 6%; TRHR agonist: 0

Source: PubChem BioAssay
